Source: the supplement of paper PMC11732987, “Enantioselective OTUD7B fragment discovery through chemoproteomics screening and high-throughput optimisation” (Communications Chemistry, 2025)

Columns and labels:
Experiment in all cases: log2 ratio of Biotin-Ahx-Ub-VS probe labelling (fragment/DMSO); higher = less target engagement (more negative = stronger competition), active = hit call of the paper (q ≤ 0.05, log2 ratio ≤ -1)
Details in all cases: compound concentration: 200 uM; treatment time: 3 h
[1] = molecular target: USP34 (UniProt Q70CQ2)
Chain of USP34 (Q70CQ2 whole entry, the tested form may be a part): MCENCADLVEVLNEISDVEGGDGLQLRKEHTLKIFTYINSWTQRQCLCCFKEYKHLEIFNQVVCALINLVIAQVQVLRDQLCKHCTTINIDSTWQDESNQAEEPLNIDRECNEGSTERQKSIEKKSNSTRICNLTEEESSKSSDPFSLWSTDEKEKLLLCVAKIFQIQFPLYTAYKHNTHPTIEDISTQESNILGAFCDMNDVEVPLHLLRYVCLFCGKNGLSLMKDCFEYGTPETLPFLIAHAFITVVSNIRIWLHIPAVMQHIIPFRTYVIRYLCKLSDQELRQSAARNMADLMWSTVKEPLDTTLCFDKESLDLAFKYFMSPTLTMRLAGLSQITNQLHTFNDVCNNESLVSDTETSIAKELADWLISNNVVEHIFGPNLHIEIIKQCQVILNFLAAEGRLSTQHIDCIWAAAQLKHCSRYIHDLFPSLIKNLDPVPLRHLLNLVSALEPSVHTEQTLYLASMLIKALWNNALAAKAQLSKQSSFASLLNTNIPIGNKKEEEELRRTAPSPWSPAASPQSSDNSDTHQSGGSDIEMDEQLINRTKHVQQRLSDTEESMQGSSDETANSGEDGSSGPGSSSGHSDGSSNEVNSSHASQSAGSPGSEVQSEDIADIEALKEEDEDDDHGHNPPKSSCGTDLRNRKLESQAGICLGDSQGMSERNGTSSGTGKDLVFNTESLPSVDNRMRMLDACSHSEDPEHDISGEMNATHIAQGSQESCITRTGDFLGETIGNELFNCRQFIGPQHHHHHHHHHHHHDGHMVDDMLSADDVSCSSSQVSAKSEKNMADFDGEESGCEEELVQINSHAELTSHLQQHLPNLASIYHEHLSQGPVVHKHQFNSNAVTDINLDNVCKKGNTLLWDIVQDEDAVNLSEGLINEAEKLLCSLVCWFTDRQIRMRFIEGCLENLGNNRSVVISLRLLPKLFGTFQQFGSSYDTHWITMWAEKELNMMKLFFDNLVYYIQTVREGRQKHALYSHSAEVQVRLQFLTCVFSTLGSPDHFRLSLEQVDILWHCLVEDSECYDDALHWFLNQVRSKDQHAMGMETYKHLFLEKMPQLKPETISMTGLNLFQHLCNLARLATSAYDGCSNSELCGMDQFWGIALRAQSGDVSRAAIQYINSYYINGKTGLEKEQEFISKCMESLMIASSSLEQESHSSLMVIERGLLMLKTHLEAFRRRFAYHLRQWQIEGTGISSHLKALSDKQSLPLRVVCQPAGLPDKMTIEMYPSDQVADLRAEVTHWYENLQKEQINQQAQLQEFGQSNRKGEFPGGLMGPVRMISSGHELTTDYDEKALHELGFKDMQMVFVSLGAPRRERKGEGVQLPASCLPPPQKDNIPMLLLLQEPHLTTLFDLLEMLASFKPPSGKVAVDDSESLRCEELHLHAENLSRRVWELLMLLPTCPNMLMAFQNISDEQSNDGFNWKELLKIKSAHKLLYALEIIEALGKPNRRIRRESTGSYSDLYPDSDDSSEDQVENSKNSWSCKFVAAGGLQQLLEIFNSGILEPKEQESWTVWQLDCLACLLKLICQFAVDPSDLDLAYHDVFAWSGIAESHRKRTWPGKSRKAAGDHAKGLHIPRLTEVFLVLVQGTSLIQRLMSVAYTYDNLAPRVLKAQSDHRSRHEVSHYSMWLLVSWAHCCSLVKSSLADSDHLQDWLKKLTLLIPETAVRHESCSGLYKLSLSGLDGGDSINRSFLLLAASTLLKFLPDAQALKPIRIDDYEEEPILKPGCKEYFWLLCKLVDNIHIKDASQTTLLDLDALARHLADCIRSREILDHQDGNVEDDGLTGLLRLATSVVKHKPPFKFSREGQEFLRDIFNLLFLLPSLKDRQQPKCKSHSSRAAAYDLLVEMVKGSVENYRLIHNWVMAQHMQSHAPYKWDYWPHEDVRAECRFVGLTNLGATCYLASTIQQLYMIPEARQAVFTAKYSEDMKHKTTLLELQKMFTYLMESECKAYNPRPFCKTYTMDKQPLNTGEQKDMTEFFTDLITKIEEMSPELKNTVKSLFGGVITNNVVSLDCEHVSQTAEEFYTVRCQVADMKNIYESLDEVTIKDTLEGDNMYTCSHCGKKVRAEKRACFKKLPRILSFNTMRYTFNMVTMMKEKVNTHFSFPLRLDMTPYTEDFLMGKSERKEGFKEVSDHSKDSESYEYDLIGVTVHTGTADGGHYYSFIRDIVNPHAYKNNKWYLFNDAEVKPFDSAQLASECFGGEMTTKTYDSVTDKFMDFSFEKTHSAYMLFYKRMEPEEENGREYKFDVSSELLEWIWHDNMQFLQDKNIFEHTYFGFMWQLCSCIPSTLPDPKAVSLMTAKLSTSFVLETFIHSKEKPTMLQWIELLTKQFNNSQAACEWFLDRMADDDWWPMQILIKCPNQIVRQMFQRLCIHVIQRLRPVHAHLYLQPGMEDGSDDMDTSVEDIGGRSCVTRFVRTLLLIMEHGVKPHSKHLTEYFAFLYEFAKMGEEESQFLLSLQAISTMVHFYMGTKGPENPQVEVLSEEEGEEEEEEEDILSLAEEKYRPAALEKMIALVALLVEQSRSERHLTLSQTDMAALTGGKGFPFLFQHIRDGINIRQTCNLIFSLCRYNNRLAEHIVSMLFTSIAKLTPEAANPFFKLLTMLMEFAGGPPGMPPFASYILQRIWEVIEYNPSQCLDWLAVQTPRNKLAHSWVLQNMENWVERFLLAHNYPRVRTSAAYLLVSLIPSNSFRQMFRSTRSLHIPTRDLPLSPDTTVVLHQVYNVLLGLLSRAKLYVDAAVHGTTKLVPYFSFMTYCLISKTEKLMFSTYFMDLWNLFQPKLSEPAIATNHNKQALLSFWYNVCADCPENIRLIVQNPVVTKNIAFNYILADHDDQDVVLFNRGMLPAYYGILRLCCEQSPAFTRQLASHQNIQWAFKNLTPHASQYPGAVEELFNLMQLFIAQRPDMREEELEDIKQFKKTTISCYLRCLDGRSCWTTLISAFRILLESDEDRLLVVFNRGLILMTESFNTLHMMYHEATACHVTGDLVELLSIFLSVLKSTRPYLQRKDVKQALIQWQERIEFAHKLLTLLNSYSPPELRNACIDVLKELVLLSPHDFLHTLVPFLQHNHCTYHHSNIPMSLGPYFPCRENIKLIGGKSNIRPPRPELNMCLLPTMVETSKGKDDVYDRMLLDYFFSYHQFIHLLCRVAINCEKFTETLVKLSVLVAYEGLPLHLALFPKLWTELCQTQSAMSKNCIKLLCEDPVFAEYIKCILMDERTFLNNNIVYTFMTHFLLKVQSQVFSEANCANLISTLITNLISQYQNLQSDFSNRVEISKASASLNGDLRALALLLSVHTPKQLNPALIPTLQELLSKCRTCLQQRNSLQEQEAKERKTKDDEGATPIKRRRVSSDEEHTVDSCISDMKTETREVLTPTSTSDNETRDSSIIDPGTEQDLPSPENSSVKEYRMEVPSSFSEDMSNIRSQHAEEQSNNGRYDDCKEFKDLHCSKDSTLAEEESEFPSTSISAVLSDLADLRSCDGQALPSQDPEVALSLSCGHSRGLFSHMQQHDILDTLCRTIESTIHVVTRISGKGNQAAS
How it was run: (§1)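 The table lists average log2 ratios of fragment over vehicle, from an unpaired t-test on global-median-normalised Spectronaut label-free quantities. Proteins with ≥2 unique peptides were used. Samples were HEK293T lysate (495 µg) treated in triplicate with fragment at 200 µM or vehicle for 3 h, then with Biotin-Ahx-Ub-VS (0.5 µM final) for 1 h, with labelled DUBs NeutrAvidin-enriched and run by diaPASEF LC-MS/MS.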

[2] = molecular target: T1, USP36 (UniProt Q9P275)
T1 sequence (whole entry): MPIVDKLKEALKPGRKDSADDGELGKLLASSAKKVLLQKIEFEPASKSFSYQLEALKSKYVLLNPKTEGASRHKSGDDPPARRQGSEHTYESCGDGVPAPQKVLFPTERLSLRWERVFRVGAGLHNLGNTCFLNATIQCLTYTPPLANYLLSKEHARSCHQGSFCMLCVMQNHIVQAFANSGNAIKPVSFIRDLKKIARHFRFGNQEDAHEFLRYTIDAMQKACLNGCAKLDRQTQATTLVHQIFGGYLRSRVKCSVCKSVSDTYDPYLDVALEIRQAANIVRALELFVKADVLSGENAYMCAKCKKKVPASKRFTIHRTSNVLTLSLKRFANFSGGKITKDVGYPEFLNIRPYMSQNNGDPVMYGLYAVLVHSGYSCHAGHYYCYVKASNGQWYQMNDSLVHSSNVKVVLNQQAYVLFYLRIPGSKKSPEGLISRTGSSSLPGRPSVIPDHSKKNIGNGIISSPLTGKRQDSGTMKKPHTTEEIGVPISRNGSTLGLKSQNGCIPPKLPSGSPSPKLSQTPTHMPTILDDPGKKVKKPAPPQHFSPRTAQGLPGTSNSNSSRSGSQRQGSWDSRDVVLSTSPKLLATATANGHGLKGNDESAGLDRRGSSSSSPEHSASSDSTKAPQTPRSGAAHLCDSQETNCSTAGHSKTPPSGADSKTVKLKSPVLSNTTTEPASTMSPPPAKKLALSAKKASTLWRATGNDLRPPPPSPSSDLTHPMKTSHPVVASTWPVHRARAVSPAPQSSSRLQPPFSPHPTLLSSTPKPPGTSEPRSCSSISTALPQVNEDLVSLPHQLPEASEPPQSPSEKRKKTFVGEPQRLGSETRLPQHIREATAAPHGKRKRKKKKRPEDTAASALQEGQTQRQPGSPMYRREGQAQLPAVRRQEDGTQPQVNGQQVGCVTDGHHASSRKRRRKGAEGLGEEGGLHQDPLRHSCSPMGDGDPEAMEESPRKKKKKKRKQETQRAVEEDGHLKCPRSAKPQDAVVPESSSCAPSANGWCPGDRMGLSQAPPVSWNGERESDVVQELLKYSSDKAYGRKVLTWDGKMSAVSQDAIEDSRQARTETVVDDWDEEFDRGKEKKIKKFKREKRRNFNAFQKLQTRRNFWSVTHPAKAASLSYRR
How it was run: as §1

[3] = molecular target: T2, USP38 (UniProt Q8NB14)
T2 sequence (whole entry): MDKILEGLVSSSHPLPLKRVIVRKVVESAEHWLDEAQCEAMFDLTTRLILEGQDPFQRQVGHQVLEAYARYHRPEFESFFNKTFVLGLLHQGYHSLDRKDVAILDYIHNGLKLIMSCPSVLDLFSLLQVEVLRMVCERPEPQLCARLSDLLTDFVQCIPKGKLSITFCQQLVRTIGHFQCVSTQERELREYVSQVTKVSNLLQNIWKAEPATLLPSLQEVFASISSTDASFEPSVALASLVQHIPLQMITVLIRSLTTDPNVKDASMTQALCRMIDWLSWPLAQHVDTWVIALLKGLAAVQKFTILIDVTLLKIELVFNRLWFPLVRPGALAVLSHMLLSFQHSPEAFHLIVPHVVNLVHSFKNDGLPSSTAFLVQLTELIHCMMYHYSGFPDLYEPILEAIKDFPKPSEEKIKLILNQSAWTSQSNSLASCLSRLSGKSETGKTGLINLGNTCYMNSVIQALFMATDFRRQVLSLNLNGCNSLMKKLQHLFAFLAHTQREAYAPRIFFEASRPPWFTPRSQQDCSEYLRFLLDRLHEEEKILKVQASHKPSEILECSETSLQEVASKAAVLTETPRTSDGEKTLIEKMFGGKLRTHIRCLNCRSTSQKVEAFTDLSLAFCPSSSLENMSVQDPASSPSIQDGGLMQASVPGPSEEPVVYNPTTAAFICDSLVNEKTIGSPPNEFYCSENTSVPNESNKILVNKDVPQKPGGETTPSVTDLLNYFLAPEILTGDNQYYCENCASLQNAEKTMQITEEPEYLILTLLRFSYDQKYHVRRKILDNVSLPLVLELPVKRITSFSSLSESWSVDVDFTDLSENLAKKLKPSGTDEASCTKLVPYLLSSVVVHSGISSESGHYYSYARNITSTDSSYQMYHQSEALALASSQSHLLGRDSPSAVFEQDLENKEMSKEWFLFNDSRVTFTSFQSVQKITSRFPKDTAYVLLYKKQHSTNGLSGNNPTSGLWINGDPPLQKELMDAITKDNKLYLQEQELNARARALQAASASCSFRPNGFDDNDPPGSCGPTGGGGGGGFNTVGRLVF
How it was run: as §1

[4] = molecular target: T3, USP39 (UniProt Q53GS9)
T3 sequence (whole entry): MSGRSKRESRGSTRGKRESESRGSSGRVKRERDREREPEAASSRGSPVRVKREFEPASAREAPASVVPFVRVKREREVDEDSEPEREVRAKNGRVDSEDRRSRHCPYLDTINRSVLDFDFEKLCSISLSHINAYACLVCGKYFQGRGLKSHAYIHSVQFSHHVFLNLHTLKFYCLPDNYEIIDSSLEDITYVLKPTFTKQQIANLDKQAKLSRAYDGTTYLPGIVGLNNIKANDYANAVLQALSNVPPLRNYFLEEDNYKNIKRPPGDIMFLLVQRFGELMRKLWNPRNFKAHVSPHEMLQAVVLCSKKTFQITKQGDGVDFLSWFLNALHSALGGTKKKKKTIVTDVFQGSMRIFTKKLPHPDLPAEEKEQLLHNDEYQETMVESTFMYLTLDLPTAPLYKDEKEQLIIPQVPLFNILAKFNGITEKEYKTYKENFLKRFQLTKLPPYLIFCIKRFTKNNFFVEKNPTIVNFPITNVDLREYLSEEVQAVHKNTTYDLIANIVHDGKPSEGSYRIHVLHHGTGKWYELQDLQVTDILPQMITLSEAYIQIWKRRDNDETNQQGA
How it was run: as §1

[5] = molecular target: T4, USP4 (UniProt Q13107)
T4 sequence (whole entry): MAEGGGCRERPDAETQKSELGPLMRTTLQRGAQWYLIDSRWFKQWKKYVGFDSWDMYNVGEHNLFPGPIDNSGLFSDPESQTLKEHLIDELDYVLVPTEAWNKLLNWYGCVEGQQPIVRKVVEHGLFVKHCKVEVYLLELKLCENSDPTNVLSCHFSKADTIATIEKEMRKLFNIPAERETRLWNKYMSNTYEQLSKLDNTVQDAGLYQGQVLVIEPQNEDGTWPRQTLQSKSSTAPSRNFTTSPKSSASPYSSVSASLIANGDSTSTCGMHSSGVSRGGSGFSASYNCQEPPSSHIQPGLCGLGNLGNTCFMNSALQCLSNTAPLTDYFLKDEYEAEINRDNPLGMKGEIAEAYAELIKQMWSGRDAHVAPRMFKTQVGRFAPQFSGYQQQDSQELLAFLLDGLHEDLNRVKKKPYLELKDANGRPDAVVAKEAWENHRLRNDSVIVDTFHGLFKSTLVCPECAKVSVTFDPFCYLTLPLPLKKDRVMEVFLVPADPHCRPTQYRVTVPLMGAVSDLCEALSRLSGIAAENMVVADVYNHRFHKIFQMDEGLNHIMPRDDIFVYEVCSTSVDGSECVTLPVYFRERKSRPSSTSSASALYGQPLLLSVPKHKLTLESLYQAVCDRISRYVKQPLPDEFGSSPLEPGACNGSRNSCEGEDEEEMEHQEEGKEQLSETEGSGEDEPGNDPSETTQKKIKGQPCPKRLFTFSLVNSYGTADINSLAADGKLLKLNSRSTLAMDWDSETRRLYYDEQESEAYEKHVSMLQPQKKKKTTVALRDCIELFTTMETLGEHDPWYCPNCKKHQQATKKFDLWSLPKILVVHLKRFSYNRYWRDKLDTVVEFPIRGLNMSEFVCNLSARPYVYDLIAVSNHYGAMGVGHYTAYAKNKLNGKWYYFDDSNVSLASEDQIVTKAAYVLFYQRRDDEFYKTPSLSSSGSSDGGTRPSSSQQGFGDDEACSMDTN
How it was run: as §1

Measured: log2 ratio of Biotin-Ahx-Ub-VS probe labelling

Cc1nc(CC2CCN(C(=O)CCl)CC2)no1
inactive: [1] -0.459 | [2] -0.425 | [3] -0.544 | [4] 0.344 | [5] -0.686
